The entries come from a sample that favours the strongest signals as a whole.
Key:
Assay in all cases: glycan array binding signal (z-score within array); higher = stronger binding
Conditions in all cases: glycan notation: IUPAC condensed, linker removed
[1] = target: Fuc(a1-2)Gal(b1-3)GlcNAc(b1-3)[Gal(b1-4)GlcNAc(b1-6)]Gal(b1-4)Glc
Outline: (§1)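 Columns mapping to the same glycan were averaged after glycan names were converted to IUPAC-condensed notation. The data come from 3228 arrays in the Consortium for Functional Glycomics database, limited to those with an available protein sequence. Binding is reported as a within-array Z-score averaged across arrays of one protein sequence and across linkers.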

[2] = target: Fuc(a1-2)Gal(b1-3)[Fuc(a1-4)]GlcNAc
Outline: as §1

[3] = target: Fuc(a1-2)Gal(b1-3)[Fuc(a1-4)]GlcNAc(b1-2)Man(a1-3)[Fuc(a1-2)Gal(b1-3)[Fuc(a1-4)]GlcNAc(b1-2)Man(a1-6)]Man(b1-4)GlcNAc(b1-4)[Fuc(a1-6)]GlcNAc(b1-4)[Fuc(a1-6)]GlcNAc
Outline: as §1

[4] = target: Fuc(a1-2)Gal(b1-4)GlcNAc(b1-3)[Fuc(a1-3)[Gal(b1-4)]GlcNAc(b1-6)]Gal(b1-4)Glc
Outline: as §1

[5] = target: Fuc(a1-2)Gal(b1-4)[Fuc(a1-3)]GlcNAc(b1-3)Gal(b1-4)[Fuc(a1-3)]GlcNAc(b1-3)Gal(b1-4)[Fuc(a1-3)]GlcNAc
Outline: as §1

[6] = target: Fuc(a1-2)[Gal(a1-3)]Gal(b1-4)GlcNAc(b1-3)GalNAc
Outline: as §1

[7] = target: Fuc(a1-3)[Gal(b1-4)]GlcNAc(b1-2)Man(a1-3)[Fuc(a1-3)[Gal(b1-4)]GlcNAc(b1-2)Man(a1-6)]Man(b1-4)GlcNAc(b1-4)GlcNAc
Outline: as §1

[8] = target: Gal(a1-3)Gal(b1-3)GlcNAc(b1-2)Man
Outline: as §1

[9] = target: Gal(a1-3)Gal(b1-3)GlcNAc(b1-6)GalNAc
Outline: as §1

[10] = target: Gal(a1-3)Gal(b1-4)GlcNAc(b1-6)GalNAc
Outline: as §1

Gal(b1-4)GlcNAc = target: Gal(b1-4)GlcNAc
Outline: as §1

[11] = target: Gal(b1-4)GlcNAc(b1-2)[Gal(b1-4)GlcNAc(b1-4)]Man(a1-3)[GlcNAc(b1-4)][Gal(b1-4)GlcNAc(b1-2)[Gal(b1-4)GlcNAc(b1-6)]Man(a1-6)]Man(b1-4)GlcNAc(b1-4)GlcNAc
Outline: as §1

[12] = target: Gal(b1-4)GlcNAc(b1-2)[Gal(b1-4)GlcNAc(b1-6)]Man(a1-6)[GlcNAc(b1-4)][Gal(b1-4)GlcNAc(b1-2)Man(a1-3)]Man(b1-4)GlcNAc(b1-4)GlcNAc
Outline: as §1

[13] = target: Gal(b1-4)GlcNAc(b1-3)Gal(b1-4)GlcNAc(b1-3)Gal(b1-4)GlcNAc(b1-3)Gal(b1-4)GlcNAc(b1-2)Man(a1-3)[Gal(b1-4)GlcNAc(b1-3)Gal(b1-4)GlcNAc(b1-3)Gal(b1-4)GlcNAc(b1-3)Gal(b1-4)GlcNAc(b1-2)Man(a1-6)]Man(b1-4)GlcNAc(b1-4)[Fuc(a1-6)]GlcNAc
Outline: as §1

[14] = target: Gal(b1-4)GlcNAc(b1-3)Gal(b1-4)GlcNAc(b1-3)Gal(b1-4)GlcNAc(b1-3)Gal(b1-4)GlcNAc(b1-3)Gal(b1-4)GlcNAc(b1-2)Man(a1-3)[Gal(b1-4)GlcNAc(b1-3)Gal(b1-4)GlcNAc(b1-3)Gal(b1-4)GlcNAc(b1-3)Gal(b1-4)GlcNAc(b1-3)Gal(b1-4)GlcNAc(b1-2)Man(a1-6)]Man(b1-4)GlcNAc(b1-4)[Fuc(a1-6)]GlcNAc
Outline: as §1

[15] = target: Gal(b1-4)GlcNAc(b1-3)GalNAc
Outline: as §1

[16] = target: Gal(b1-4)GlcNAc(b1-6)[Gal(b1-3)]GalNAc
Outline: as §1

Gal3S(b1-4)Glc = target: Gal3S(b1-4)Glc
Outline: as §1

Gal6S(b1-4)Glc6S = target: Gal6S(b1-4)Glc6S
Outline: as §1

GalNAc(b1-4)GlcNAc6S = target: GalNAc(b1-4)GlcNAc6S
Outline: as §1

GlcA(b1-6)Gal = target: GlcA(b1-6)Gal
Outline: as §1

[17] = target: GlcNAc(a1-4)Gal(b1-4)GlcNAc(b1-3)Gal(b1-4)Glc
Outline: as §1

[18] = target: GlcNAc(a1-4)Gal(b1-4)GlcNAc(b1-3)Gal(b1-4)GlcNAc(b1-3)Gal(b1-4)GlcNAc
Outline: as §1

[19] = target: GlcNAc(b1-3)Gal(b1-4)GlcNAc(b1-2)[GlcNAc(b1-3)Gal(b1-4)GlcNAc(b1-6)]Man(a1-6)[GlcNAc(b1-3)Gal(b1-4)GlcNAc(b1-2)Man(a1-3)]Man(b1-4)GlcNAc(b1-4)GlcNAc
Outline: as §1

[20] = target: GlcNAc(b1-3)Gal(b1-4)GlcNAc(b1-3)Gal(b1-4)GlcNAc(b1-3)Gal(b1-4)GlcNAc(b1-2)[GlcNAc(b1-3)Gal(b1-4)GlcNAc(b1-3)Gal(b1-4)GlcNAc(b1-3)Gal(b1-4)GlcNAc(b1-6)]Man(a1-6)[GlcNAc(b1-3)Gal(b1-4)GlcNAc(b1-3)Gal(b1-4)GlcNAc(b1-3)Gal(b1-4)GlcNAc(b1-2)Man(a1-3)]Man(b1-4)GlcNAc(b1-4)[Fuc(a1-6)]GlcNAc
Outline: as §1

[21] = target: GlcNAc(b1-3)Gal(b1-4)GlcNAc(b1-3)Gal(b1-4)GlcNAc(b1-3)Gal(b1-4)GlcNAc(b1-3)Gal(b1-4)GlcNAc(b1-2)Man(a1-3)[GlcNAc(b1-3)Gal(b1-4)GlcNAc(b1-3)Gal(b1-4)GlcNAc(b1-3)Gal(b1-4)GlcNAc(b1-3)Gal(b1-4)GlcNAc(b1-2)Man(a1-6)]Man(b1-4)GlcNAc(b1-4)GlcNAc
Outline: as §1

[22] = target: GlcNAc(b1-3)[GlcNAc(b1-6)]Gal(b1-4)GlcNAc
Outline: as §1

[23] = target: GlcNAc(b1-4)Gal(b1-4)GlcNAc
Outline: as §1

B1: Pwp2 (Candida glabrata) (protein)
chain: MGSSHHHHHHSSGLVPRGSHMASKNPVELNNVCTFPNDYGRIPGFTVLVGRLGLLISASDYKELLRYPGAFLIATQDTMTTSPNFELTGFPFFTGLYGLTVFPLDLLVELRGYFVPPNSGQYTFTLSDSDDAAIIFLGNPSAFPCGDLQNWPKPSEEDITVTDHLFPSRTLYLIEGVAYPMRIAYYNGIGAGRLNAAFIDPSGTRHTNWEGYIWQYDPCSTCTYS
In the case of B1, the “glycan array binding signal (z-score)” value [1] is reported as -0.594, the “glycan array binding signal (z-score)” value [2] is reported as -0.451 and the “glycan array binding signal (z-score)” value [3] is reported as 6.32. For the same binder, the “glycan array binding signal (z-score)” value [4] was 0.384, the “glycan array binding signal (z-score)” value [5] was -0.086 and the “glycan array binding signal (z-score)” value [6] was -0.603. For the same binder, the “glycan array binding signal (z-score)” value [7] was 2.54, the “glycan array binding signal (z-score)” value [8] was -0.046 and the “glycan array binding signal (z-score)” value [9] was -0.526. For the same binder, the “glycan array binding signal (z-score)” value [10] was -0.281, the “glycan array binding signal (z-score)” value (Gal(b1-4)GlcNAc) was -0.286 and the “glycan array binding signal (z-score)” value [11] was -0.248. The “glycan array binding signal (z-score)” value [12] was -0.569, the “glycan array binding signal (z-score)” value [13] was 3.91 and the “glycan array binding signal (z-score)” value [14] was 1.62. For the same binder, the “glycan array binding signal (z-score)” value [15] was -0.473, the “glycan array binding signal (z-score)” value [16] was 1.6 and the “glycan array binding signal (z-score)” value (Gal3S(b1-4)Glc) was -0.429. The “glycan array binding signal (z-score)” value (Gal6S(b1-4)Glc6S) was -0.419, the “glycan array binding signal (z-score)” value (GalNAc(b1-4)GlcNAc6S) was -0.448 and the “glycan array binding signal (z-score)” value (GlcA(b1-6)Gal) was -0.235. The “glycan array binding signal (z-score)” value [17] was -0.466, the “glycan array binding signal (z-score)” value [18] was -0.42 and the “glycan array binding signal (z-score)” value [19] was 4.24. The “glycan array binding signal (z-score)” value [20] was 5.45, the “glycan array binding signal (z-score)” value [21] was -0.549 and the “glycan array binding signal (z-score)” value [22] was -0.141. For the same binder, the “glycan array binding signal (z-score)” value [23] was -0.446.
